Pol eta inh-1 – DNA polymerase eta (human) inhibition. Q9Y253. recombinant Pol eta, fluorescent DNA replication assay. Potency, µM (titrated, usually from 114 µM), without a hit: at the top dose activity change, negative = inhibition, usual class: inhibitors. actives 1.2% (n = 390,000). AID 588591; note: potency is the fitted concentration of half-maximal effect; % is set by controls: 0 for no effect and ±100 for the full control effect
Target sequence (Q9Y253 whole entry, looked up): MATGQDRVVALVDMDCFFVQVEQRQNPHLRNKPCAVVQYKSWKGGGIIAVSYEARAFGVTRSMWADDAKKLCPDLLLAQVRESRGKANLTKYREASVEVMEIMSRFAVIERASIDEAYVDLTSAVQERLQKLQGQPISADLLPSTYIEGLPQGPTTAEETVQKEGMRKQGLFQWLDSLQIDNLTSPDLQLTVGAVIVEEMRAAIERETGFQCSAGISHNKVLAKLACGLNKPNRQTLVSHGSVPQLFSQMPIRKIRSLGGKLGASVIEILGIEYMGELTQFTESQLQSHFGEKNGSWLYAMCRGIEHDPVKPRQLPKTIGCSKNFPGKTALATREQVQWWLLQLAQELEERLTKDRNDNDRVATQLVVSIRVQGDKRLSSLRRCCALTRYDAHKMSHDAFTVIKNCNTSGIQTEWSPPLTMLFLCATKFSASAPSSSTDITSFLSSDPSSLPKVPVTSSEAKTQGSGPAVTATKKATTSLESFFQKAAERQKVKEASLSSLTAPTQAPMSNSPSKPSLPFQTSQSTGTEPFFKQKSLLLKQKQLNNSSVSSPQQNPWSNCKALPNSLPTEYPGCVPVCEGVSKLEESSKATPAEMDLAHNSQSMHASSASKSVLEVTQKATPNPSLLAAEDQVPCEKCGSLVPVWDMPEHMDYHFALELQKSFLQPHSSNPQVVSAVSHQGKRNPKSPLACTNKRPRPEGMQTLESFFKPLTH
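Pol eta (10 nM) was preincubated with compounds for 15 min at room temperature, after which fluorescent replication substrate (50 nM final) was added to start the reaction. Fluorescence was read kinetically at 0 and 10 min.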
PI5P4K alpha inh – PI5P4K alpha (human) kinase inhibition; AID 652105; PI5P4Kalpha enzyme, ADP-Glo luminescence, 60 min; stronger effect = lower value; actives 1.2% (n = 330,000); max response, %; P48426; active = max response of -50% or lower; inconclusive = between -30% and -50%; inactive = -30% or higher; note: value at the top dose of about 77 µM; % is set by controls: 0 for no effect and ±100 for the full control effect
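Controls without substrate or without enzyme flank wells where PI5P4Kalpha converts substrate using 5 microM ATP (final). Incubation lasts 60 minutes at room temperature; ADP formed is read by ADP-Glo luminescence.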
POLI inh – DNA polymerase iota (human) inhibition | Pol iota fluorescent replication assay, 10 min | AID 588590 | actives 1% (n = 390,000) | Q9UNA4 | Potency, µM (highest dose often 115 µM), for inactives: at the top dose activity, negative = inhibition, hits mostly inhibitors; note: potency is the fitted concentration of half-maximal effect
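Fluorescent replication assay read twice, at 0 min and 10 min after adding 50 nM (final) substrate. Enzyme (10 nM) and compounds were first incubated 15 min at room temperature; enzyme-free buffer wells were negative controls.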
Pol beta inh – DNA polymerase beta (human) inhibition; actives 1.3% (n = 340,000); AID 485314; Pol beta primer extension/strand displacement, fluorescence kinetic; Potency, µM (highest dose often 114 µM), inactives show top-dose activity change, negative = inhibition, hits mostly inhibitors; note: potency is the fitted concentration of half-maximal effect; % is set by controls: 0 for no effect and ±100 for the full control effect
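Values derive from four-parameter Hill fits of normalized kinetic data: reads at 0 and 10 min following addition of 50 nM substrate to 10 nM Pol beta preincubated 15 min with compound.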
Pol kappa inh-1 – DNA polymerase kappa (human) inhibition; Potency, µM (series often up to 107 µM), for inactives: top-dose activity, negative = inhibition, hits mostly inhibitors; Q9UBT6; purified Pol kappa, fluorescent DNA synthesis assay, 10 min; actives 0.53% (n = 400,000); AID 588579; note: potency is the fitted concentration of half-maximal effect; % is set by controls: 0 for no effect and ±100 for the full control effect
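Here, compound and 10 nM enzyme are combined for 15 min at room temperature; adding 50 nM substrate (final) starts DNA synthesis, tracked by fluorescence at 0 and 10 min against buffer-only wells.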
WRN helicase inh-1 – WRN helicase (human) inhibition | AID 651768 | Potency, µM (series often up to 114 µM), for inactives: top-dose activity change, negative = inhibition, actives largely listed as inhibitors | actives 0.46% (n = 360,000) | Q14191 | WRN helicase unwinding, fluorescent forked duplex, kinetic; note: potency is the fitted concentration of half-maximal effect; % is set by controls: 0 for no effect and ±100 for the full control effect; nearly all actives have a fitted effect of over 55% in size
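WRN at 20 nM final preincubated with compound 15 min at room temperature; reaction started with 100 nM fluorophore/quencher forked duplex oligonucleotide and 2 mM ATP final. Unwinding followed kinetically by red fluorescence (ex 525, em 598 nm).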
BAZ2B inh – inhibits human BAZ2B bromodomain, hit validation; shares compounds with Pol kappa inh-1; AlphaScreen BAZ2B / biotin-H3K14Ac peptide displacement; Potency, µM, usual class: inhibitors; actives 100% (n = 25); AID 588809; calls by dose curve
AlphaScreen ctr – AlphaScreen signal interference, BAZ2B hit counter-screen | AID 588859 | 25 tested, under 10 active | Potency, µM (highest dose often 57.1 µM), for the others: top-dose activity change, negative = inhibition, hits mostly inhibitors | AlphaScreen biotin-His6 peptide bead counterscreen, signal decrease | shares compounds with Pol kappa inh-1;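 active = clear concentration-dependent signal drop in the bead assay lacking the target, so a primary-screen artifact; inconclusive = weak, partial or single-dose response; inactive = no response, so a real primary hit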
PGK validate – TbPGK inhibition, hit validation | AID 686980 | shares compounds with Pol kappa inh-1 | TbPGK coupled GAPDH assay, Kinase-Glo luminescence | actives 79% (n = 500) | Potency, µM (doses to about 57.5 µM), without a hit: at the top dose activity change, negative = inhibition, actives largely listed as inhibitors; note: potency is the fitted concentration of half-maximal effect; % is set by controls: 0 for no effect and ±100 for the full control effect; nearly all actives have a fitted effect of over 65% in size
Pol iota confirm – Human Pol iota inhibitor confirmatory assay; shares compounds with Pol kappa inh-1; Pol iota primer extension, TAMRA/BHQ fluorescence; Potency, µM, hits mostly inhibitors; actives 77% (n = 1,500); AID 720496; note: potency is the fitted concentration of half-maximal effect
Pol kappa inh-2 – confirmation of human DNA polymerase kappa inhibitors | shares compounds with Pol eta inh-1 | purified Pol-kappa, fluorescent strand-displacement substrate | Potency, µM, usual class: inhibitors | actives 76% (n = 920) | AID 720501; note: potency is the fitted concentration of half-maximal effect
Pol eta inh-2 – Pol eta (human) inhibition, cherry-pick confirmation | Pol eta primer extension, TAMRA/BHQ fluorescence, 10 min | actives 64% (n = 2,600) | shares compounds with Pol eta inh-1 | Potency, µM, usual class: inhibitors; note: potency is the fitted concentration of half-maximal effect
WRN helicase inh-2 – WRN helicase inhibition, cherry-pick retest; shares compounds with WRN helicase inh-1; WRN helicase DNA unwinding, fluorescence kinetic; Potency, µM (highest dose often 57.1 µM), for the others: at the highest dose activity, negative = inhibition, hits mostly inhibitors; actives 63% (n = 610); AID 720497; note: potency is the fitted concentration of half-maximal effect; nearly all actives have a fitted effect of over 65% in size
TO DNA binding – counter-screen for WRN helicase inhibitors: DNA binding; shares compounds with WRN helicase inh-1; thiazole orange DNA binding displacement, fluorescence; Potency, µM (doses to about 57.1 µM), inactives show top-dose activity change, negative = inhibition, most hits filed as inhibitors; actives 10% (n = 610);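 note: drop in dye fluorescence marks compound binding to DNA; potency is the fitted concentration of half-maximal effect; % is set by controls: 0 for no effect and ±100 for the full control effect; nearly all actives have a fitted effect of over 60% in size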
BLM counter – counter-screen for WRN helicase inhibitors: human BLM helicase inhibition. shares compounds with WRN helicase inh-1. Recombinant BLM helicase DNA unwinding, red fluorescence. Potency, µM (highest dose often 57.1 µM), for inactives: top-dose activity change, negative = inhibition, most hits filed as inhibitors. actives 60% (n = 610); note: potency is the fitted concentration of half-maximal effect; nearly all actives have a fitted effect of over 60% in size
* marks the source's active call; other numbers are inactive results; i = inactive; u = inconclusive; x = not tested or not shown; [ ] = dose if it differs, or a comment. Hits are enriched below; roughly 2.8% of the tested compounds scored in any of these assays. Unless noted, calls come from the whole dose curve; as a rule, active = well fitted curve in the direction sought with a large enough effect; inconclusive = small, poorly fitted or top-dose-only effect, or another doubt; inactive = no such curve, though single readings can be large; an effect the other way counts as inactive or inconclusive.

SMILES	Pol eta inh-1	PI5P4K alpha inh	POLI inh	Pol beta inh	Pol kappa inh-1	WRN helicase inh-1	Pol iota confirm	Pol eta inh-2	others
O=[N+]([O-])c1cc(S(=O)(=O)c2ccc(O)c([N+](=O)[O-])c2)ccc1O	2.82µM*	-64.2*	17.8µM*	11.2µM*	44.7µM*	u	59.7*	30.1*	Pol kappa inh-2=6.7*;WRN helicase inh-2=19.2µM*;TO DNA binding=-9.7%;BLM counter=u
COc1ccccc1-c1nn2c(=O)cc(CN3CCN(C(=O)Nc4ccc(C)cc4Cl)CC3)nc2s1	-21.3%	x	33.7%	-24.5%	-3.4%[60.1 µM]	x	x	x
COc1ccc(S(=O)(=O)Nc2ccccc2OC)cc1N=Nc1c(O)[nH]c(=S)[nH]c1=O	22.4µM*	-15.9	u	x	u	u	42.3*	u	Pol kappa inh-2=42.3*
COc1cccc(NC(=O)c2ccc3c(=O)n4nc(Nc5ccccc5OC)sc4nc3c2)c1	u	x	u	-3.4%	3.3%	x	x	x
C[C@@H](NC(=O)[C@@H](N)Cc1ccc(O)cc1)C(=O)NCC(=O)N(C)[C@@H](Cc1ccccc1)C(=O)NCCO	x	x	x	x	12.8%[60.1 µM]	x	x	x
CCC(C)N1C(=O)/C(=C/c2ccc3c(c2)CCN3CCCCl)C(=O)NC1=S (stereo not drawn)	15.8µM*	-66.8*	u	15.8µM*	u	-15.9%[11.6 µM]	x	75.7*	Pol kappa inh-2=84.4*
O=C1NC(=S)N(c2ccccc2)C(=O)/C1=C/c1ccco1	0.794µM*	-86.7*	1.58µM*	10µM*	2.51µM*	0.947µM*	0.474*	0.757*	PGK validate=0.326µM*;Pol kappa inh-2=0.67*;WRN helicase inh-2=0.961µM*;TO DNA binding=10.8µM*;BLM counter=0.192µM*
CC[C@@]1(O)C(=O)OCc2c1cc1n(c2=O)-c2cc3ccccc3nc2C1	x	x	x	x	4.7%[60.1 µM]	x	x	x
Cc1cccc(Oc2nc3c(C)cccn3c(=O)c2/C=C(\C#N)c2nc3ccccc3s2)c1	50.1µM*	x	-10.4%	-16.5%	-12.4%	x	x	u	Pol kappa inh-2=42.3*
Cc1nc(N2CCCCC2)c2ccsc2n1	-3.0%	-4.6	-8.5%	-6.7%	-3.6%	7.6%	x	x	BAZ2B inh=10*;AlphaScreen ctr=u
CCOC(=O)C1CCCN(c2ccc([N+](=O)[O-])c3nonc23)C1 (stereo not drawn)	35.5µM*	-2.4	56.2µM*	14.1µM*	25.1µM*	u	37.7*	75.7*	Pol kappa inh-2=84.4*;WRN helicase inh-2=24.1µM*;TO DNA binding=i;BLM counter=24.1µM*
Cc1cc(N2CCOCC2)ccc1/C=C1\C(=O)NC(=O)N(c2ccccc2)C1=O	-7.1%	-26.1	-20.4%	-17.8%	-5.2%	-6.3%	x	x
O=C(O)CCn1cc(C=C2C(=O)NC(=S)NC2=O)c(-c2cc3ccccc3oc2=O)n1	20µM*	-71.4*	39.8µM*	-25.4%	u	u	67*	30.1*
CCN(CC1CCCN(CCc2cccc(OC)c2)C1)C(=O)c1ccc(COC)o1 (stereo not drawn)	-16.2%	4.3	60.6%	5.9%	1.4%	4.5%	x	x
Cn1cccc1/C=C1/C(=O)NC(=O)N(Cc2ccccc2)C1=O	u	-65.8*	15.8µM*	3.7%	79.4µM*	u	x	75.7*
O=C1NC(=O)N(c2cccc(Cl)c2)C(=O)/C1=C\c1ccc(Sc2nc3ccccc3[nH]2)o1	17.8µM*	-74.4*	u	31.6µM*	22.4µM*	89.1µM*	75.2*	26.9*
CCOc1ccc(NC(=O)c2c(O)[nH]c(=O)[nH]c2=O)cc1	-14.4%	6.9	19.4%	x	5.7%	0.2%	x	x
Cc1ccc(-n2nc3c(=O)n(CC(=O)NCC(C)c4ccccc4)nc(C)c3c2C)cc1 (stereo not drawn)	-25.3%	x	31.0%	-1.9%	-11.0%	x	x	x
O=C1NC(=O)N(CCC2=CCCCC2)C(=O)/C1=C/c1cccs1	u	-63.4*	u	u	-39.5%	u	x	u
CCOC(=O)Cn1c(-c2ccccc2)ccc(C#N)c1=O	-11.8%	14.7	109.5%	8.4%	-1.2%	4.4%	x	x
C=CCN1C(=O)NC(=O)C(Cc2ccc(OC)c(OC)c2)C1=O (stereo not drawn)	8.91µM*	8.2	u	-2.6%	u	u	x	30.1*
CN(C(=O)Cc1ccc(Cl)c(Cl)c1)[C@H](CN1CCCC1)c1cccc(N=C=S)c1	x	x	x	x	-10.2%[19.4 µM]	x	x	x
COc1cc2c3c(c1OC)-c1cc(O)ccc1CC3NCC2 (stereo not drawn)	-4.2%	-5.5	-13.9%	-23.9%	-12.2%	-0.3%	x	x
